Our source for the binding signal values is article PMC11006913.

Positions count from the first letter of the chain named.

Assay in all cases: PBM; 200 nM protein, PBS
Common to all, as to conditions: dsDNA, one strand shown

The target in test [1] is HOXB6 (Homo sapiens, UniProt P17509 132-218, K202E).
Test [2] addresses HOXB6 (Homo sapiens, UniProt P17509 132-218).
Test [3] concerns the target T1, SIX6 (Homo sapiens, UniProt O95475 114-200, T165G).
T1 sequence: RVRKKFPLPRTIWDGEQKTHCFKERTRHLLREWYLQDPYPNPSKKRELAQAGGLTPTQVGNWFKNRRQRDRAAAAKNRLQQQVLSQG

Test [4] addresses T2, SIX6 (Homo sapiens, UniProt O95475 114-200, T165A).
T2 sequence: T1 sequence with G52A

Test [5] concerns the target MSX2 (Homo sapiens, UniProt P35548 130-214).
The target in test [6] is MSX2 (Homo sapiens, UniProt P35548 130-214, F161Y).
A further test deals with HESX1 (Homo sapiens, UniProt Q9UBX0 95-180).
Test [7] has as its target HOXA2 (Homo sapiens, UniProt O43364 129-215, R185T).
Test [8] has as its target HOXB9 (Homo sapiens, UniProt P17482 171-250).
Test [9] deals with HOXB9 (Homo sapiens, UniProt P17482 171-250, R186Q).
Test [10] deals with HOXA2 (Homo sapiens, UniProt O43364 129-215).
Test [11] deals with ALX3 (Homo sapiens, UniProt O95076 139-225, N203Q).
Test [12] has as its target HOXA2 (Homo sapiens, UniProt O43364 129-215, R185K).
For test [13], the target named is ALX3 (Homo sapiens, UniProt O95076 139-225).
Test [14] concerns the target ALX3 (Homo sapiens, UniProt O95076 139-225, L168Q).
Test [15] has as its target ALX3 (Homo sapiens, UniProt O95076 139-225, L168V).
The target in test [16] is HOXA2 (Homo sapiens, UniProt O43364 129-215, Y150S).
For test [17], the target named is ALX3 (Homo sapiens, UniProt O95076 139-225, N203S).
For test [18], the target named is ALX1 (Homo sapiens, UniProt Q15699 118-204, L144V).
The target of test [19] is T3, NKX2-6 (Homo sapiens, UniProt A6NCS4 118-204).
T3 sequence: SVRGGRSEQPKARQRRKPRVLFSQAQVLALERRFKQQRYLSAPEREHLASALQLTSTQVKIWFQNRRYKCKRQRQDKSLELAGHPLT

The target of test [20] is ALX1 (Homo sapiens, UniProt Q15699 118-204, L144R).
Test [21] concerns the target T4, NKX2-6 (Homo sapiens, UniProt A6NCS4 118-204, F151L).
T4 sequence: T3 sequence with F34L

For test [22], the target named is ALX1 (Homo sapiens, UniProt Q15699 118-204).
In test [23] the target is MSX2 (Homo sapiens, UniProt P35548 130-214, R199I).
The target of test [24] is T5, NKX2-6 (Homo sapiens, UniProt A6NCS4 118-204, R150C).
T5 sequence: T3 sequence with R33C

A further test addresses PITX2 (Homo sapiens, UniProt Q99697 72-157).

HOXA2 (Homo sapiens, UniProt O43364 129-215, R185K), sequence (O43364 129-215 R185K): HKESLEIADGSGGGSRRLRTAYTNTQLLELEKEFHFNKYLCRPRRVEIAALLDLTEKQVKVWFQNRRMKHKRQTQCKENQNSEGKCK
ALX3 (Homo sapiens, UniProt O95076 139-225, N203Q), sequence (O95076 139-225 N203Q): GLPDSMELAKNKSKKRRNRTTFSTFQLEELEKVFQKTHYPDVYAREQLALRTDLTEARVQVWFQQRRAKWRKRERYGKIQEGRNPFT
HESX1, sequence (Q9UBX0 95-180): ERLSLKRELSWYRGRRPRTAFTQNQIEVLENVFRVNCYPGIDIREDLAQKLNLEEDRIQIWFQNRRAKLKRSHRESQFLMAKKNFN
MSX2 (Homo sapiens, UniProt P35548 130-214, R199I), sequence (P35548 130-214 R199I): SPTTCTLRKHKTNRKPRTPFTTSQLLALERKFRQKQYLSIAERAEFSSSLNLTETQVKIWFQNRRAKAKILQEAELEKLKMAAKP
HOXA2 (Homo sapiens, UniProt O43364 129-215), sequence (O43364 129-215): as the sequence (O43364 129-215 R185K) above, with K57R counted along it
MSX2 (Homo sapiens, UniProt P35548 130-214), sequence (P35548 130-214): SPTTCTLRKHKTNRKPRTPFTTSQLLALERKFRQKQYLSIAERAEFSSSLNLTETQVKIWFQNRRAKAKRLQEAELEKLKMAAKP
HOXA2 (Homo sapiens, UniProt O43364 129-215, Y150S), sequence (O43364 129-215 Y150S): as the sequence (O43364 129-215 R185K) above, with Y22S, K57R counted along it
HOXA2 (Homo sapiens, UniProt O43364 129-215, R185T), sequence (O43364 129-215 R185T): as the sequence (O43364 129-215 R185K) above, with K57T counted along it
ALX3 (Homo sapiens, UniProt O95076 139-225, N203S), sequence (O95076 139-225 N203S): as the sequence (O95076 139-225 N203Q) above, with Q65S counted along it
MSX2 (Homo sapiens, UniProt P35548 130-214, F161Y), sequence (P35548 130-214 F161Y): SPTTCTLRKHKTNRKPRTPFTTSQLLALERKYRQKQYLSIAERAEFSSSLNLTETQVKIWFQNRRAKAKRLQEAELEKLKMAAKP
ALX3 (Homo sapiens, UniProt O95076 139-225), sequence (O95076 139-225): as the sequence (O95076 139-225 N203Q) above, with Q65N counted along it
ALX3 (Homo sapiens, UniProt O95076 139-225, L168V), sequence (O95076 139-225 L168V): as the sequence (O95076 139-225 N203Q) above, with L30V, Q65N counted along it
ALX3 (Homo sapiens, UniProt O95076 139-225, L168Q), sequence (O95076 139-225 L168Q): as the sequence (O95076 139-225 N203Q) above, with L30Q, Q65N counted along it
HOXB9 (Homo sapiens, UniProt P17482 171-250, R186Q), sequence (P17482 171-250 R186Q): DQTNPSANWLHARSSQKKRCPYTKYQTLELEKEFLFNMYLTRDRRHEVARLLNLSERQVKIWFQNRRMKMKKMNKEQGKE
HOXB6 (Homo sapiens, UniProt P17509 132-218), sequence (P17509 132-218): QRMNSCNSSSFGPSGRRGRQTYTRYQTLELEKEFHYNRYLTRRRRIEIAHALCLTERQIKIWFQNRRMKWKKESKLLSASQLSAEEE
ALX1 (Homo sapiens, UniProt Q15699 118-204, L144R), sequence (Q15699 118-204 L144R): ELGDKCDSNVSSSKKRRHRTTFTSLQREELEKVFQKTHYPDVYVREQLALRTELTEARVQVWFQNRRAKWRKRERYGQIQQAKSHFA
HOXB6 (Homo sapiens, UniProt P17509 132-218, K202E), sequence (P17509 132-218 K202E): as the sequence (P17509 132-218) above, with K71E counted along it
ALX1 (Homo sapiens, UniProt Q15699 118-204), sequence (Q15699 118-204): as the sequence (Q15699 118-204 L144R) above, with R27L counted along it
HOXB9 (Homo sapiens, UniProt P17482 171-250), sequence (P17482 171-250): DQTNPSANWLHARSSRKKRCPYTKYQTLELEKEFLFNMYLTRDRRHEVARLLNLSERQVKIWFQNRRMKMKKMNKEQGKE
ALX1 (Homo sapiens, UniProt Q15699 118-204, L144V), sequence (Q15699 118-204 L144V): as the sequence (Q15699 118-204 L144R) above, with R27V counted along it

For CCGGCGCA, the binding signal with HOXB6 [1] is 9.01 upbm affinity estimate (log intensity, higher = more binding, comparable within an allelic series); in the test with HOXB6 [2], 9.07 upbm affinity estimate (log intensity, higher = more binding, comparable within an allelic series).
As for AGTGACAC, the binding signal is 10.6 upbm affinity estimate (log intensity, higher = more binding, comparable within an allelic series) with SIX6 [3] and 10.5 upbm affinity estimate (log intensity, higher = more binding, comparable within an allelic series) with SIX6 [4].
For AGGTGTAA, in the test with SIX6 [3], the binding signal is 10.5 upbm affinity estimate (log intensity, higher = more binding, comparable within an allelic series).
Still for that read-out and setting: then AAGACACC, with 10.6 upbm affinity estimate (log intensity, higher = more binding, comparable within an allelic series); and AGACACCA, with 10.5 upbm affinity estimate (log intensity, higher = more binding, comparable within an allelic series).
With AAGTGTCA, the binding signal is 10.5 upbm affinity estimate (log intensity, higher = more binding, comparable within an allelic series) with SIX6 [3]; 10.5 upbm affinity estimate (log intensity, higher = more binding, comparable within an allelic series) with SIX6 [4]; 10.6 upbm affinity estimate (log intensity, higher = more binding, comparable within an allelic series) in the test with MSX2 [5]; 10.5 upbm affinity estimate (log intensity, higher = more binding, comparable within an allelic series) with MSX2 [6].
As to GAGAATGA, the binding signal with HESX1 is 7.23 upbm affinity estimate (log intensity, higher = more binding, comparable within an allelic series).
Consider ATCAATAG, for which the binding signal with HOXA2 [7] was 9.12 upbm affinity estimate (log intensity, higher = more binding, comparable within an allelic series); in the test with HOXB9 [8], 10.1 upbm affinity estimate (log intensity, higher = more binding, comparable within an allelic series); in the test with HOXB9 [9], 10.1 upbm affinity estimate (log intensity, higher = more binding, comparable within an allelic series); with HOXA2 [10] it was 9.47 upbm affinity estimate (log intensity, higher = more binding, comparable within an allelic series).
For the sequence CCCCCCCA, the binding signal was 7.25 upbm affinity estimate (log intensity, higher = more binding, comparable within an allelic series) with HOXA2 [7]; 7.7 upbm affinity estimate (log intensity, higher = more binding, comparable within an allelic series) with ALX3 [11]; 9.99 upbm affinity estimate (log intensity, higher = more binding, comparable within an allelic series) with HOXA2 [12]; 7.68 upbm affinity estimate (log intensity, higher = more binding, comparable within an allelic series) with ALX3 [13]; 7.68 upbm affinity estimate (log intensity, higher = more binding, comparable within an allelic series) with ALX3 [14]; 7.64 upbm affinity estimate (log intensity, higher = more binding, comparable within an allelic series) in the test with ALX3 [15]. In addition, the binding signal with HOXA2 [16] was 10.2 upbm affinity estimate (log intensity, higher = more binding, comparable within an allelic series); with ALX3 [17], 7.67 upbm affinity estimate (log intensity, higher = more binding, comparable within an allelic series); in the test with HOXA2 [10], 7.37 upbm affinity estimate (log intensity, higher = more binding, comparable within an allelic series).
Take ATAACTGC: the binding signal with HESX1 is 7.57 upbm affinity estimate (log intensity, higher = more binding, comparable within an allelic series).
Still for that read-out and setting: then GGTTATGA, with 7.26 upbm affinity estimate (log intensity, higher = more binding, comparable within an allelic series).
With CTGGTGTC, in the test with SIX6 [3], the binding signal was 10.6 upbm affinity estimate (log intensity, higher = more binding, comparable within an allelic series).
Take GCATAAAC: in the test with HESX1, the binding signal is 7.44 upbm affinity estimate (log intensity, higher = more binding, comparable within an allelic series).
In the case of CCGGTTCC, the binding signal with HOXA2 [7] was 6.98 upbm affinity estimate (log intensity, higher = more binding, comparable within an allelic series); with ALX1 [18], 6.06 upbm affinity estimate (log intensity, higher = more binding, comparable within an allelic series); in the test with ALX3 [11], 7.77 upbm affinity estimate (log intensity, higher = more binding, comparable within an allelic series); in the test with NKX2-6 [19], 9.05 upbm affinity estimate (log intensity, higher = more binding, comparable within an allelic series); with HOXA2 [12] it was 10.1 upbm affinity estimate (log intensity, higher = more binding, comparable within an allelic series); with ALX1 [20] it was 6.02 upbm affinity estimate (log intensity, higher = more binding, comparable within an allelic series). Besides, the binding signal is 7.63 upbm affinity estimate (log intensity, higher = more binding, comparable within an allelic series) in the test with ALX3 [13]; 7.69 upbm affinity estimate (log intensity, higher = more binding, comparable within an allelic series) with ALX3 [14]; 9.2 upbm affinity estimate (log intensity, higher = more binding, comparable within an allelic series) in the test with NKX2-6 [21]; 7.7 upbm affinity estimate (log intensity, higher = more binding, comparable within an allelic series) with ALX3 [15]; 10.4 upbm affinity estimate (log intensity, higher = more binding, comparable within an allelic series) with HOXA2 [16]; 6 upbm affinity estimate (log intensity, higher = more binding, comparable within an allelic series) in the test with ALX1 [22]. Further, the binding signal with ALX3 [17] is 7.77 upbm affinity estimate (log intensity, higher = more binding, comparable within an allelic series); in the test with HOXA2 [10], 6.81 upbm affinity estimate (log intensity, higher = more binding, comparable within an allelic series).
With CCGCCGCA, the binding signal in the test with HOXA2 [7] is 7.15 upbm affinity estimate (log intensity, higher = more binding, comparable within an allelic series); in the test with MSX2 [23], 9.56 upbm affinity estimate (log intensity, higher = more binding, comparable within an allelic series); with HOXA2 [12] it was 10.1 upbm affinity estimate (log intensity, higher = more binding, comparable within an allelic series); with MSX2 [5], 9.59 upbm affinity estimate (log intensity, higher = more binding, comparable within an allelic series); in the test with MSX2 [6], 9.59 upbm affinity estimate (log intensity, higher = more binding, comparable within an allelic series); with HOXA2 [16], 10.4 upbm affinity estimate (log intensity, higher = more binding, comparable within an allelic series). Besides, the binding signal with HOXA2 [10] was 7.05 upbm affinity estimate (log intensity, higher = more binding, comparable within an allelic series).
On to GGTGTAAC, for which the binding signal is 10.4 upbm affinity estimate (log intensity, higher = more binding, comparable within an allelic series) with SIX6 [3] and 10.4 upbm affinity estimate (log intensity, higher = more binding, comparable within an allelic series) with SIX6 [4].
For ACACCACC, the binding signal with SIX6 [3] is 10.3 upbm affinity estimate (log intensity, higher = more binding, comparable within an allelic series).
Take CTGGCTCC: the binding signal with HOXA2 [7] was 7.01 upbm affinity estimate (log intensity, higher = more binding, comparable within an allelic series); with NKX2-6 [24], 9.34 upbm affinity estimate (log intensity, higher = more binding, comparable within an allelic series); with MSX2 [23], 9.47 upbm affinity estimate (log intensity, higher = more binding, comparable within an allelic series); with HOXA2 [12], 10.3 upbm affinity estimate (log intensity, higher = more binding, comparable within an allelic series); with MSX2 [5], 9.34 upbm affinity estimate (log intensity, higher = more binding, comparable within an allelic series); in the test with MSX2 [6], 9.4 upbm affinity estimate (log intensity, higher = more binding, comparable within an allelic series). Further, the binding signal with HOXA2 [16] was 10.5 upbm affinity estimate (log intensity, higher = more binding, comparable within an allelic series); with HOXA2 [10], 6.91 upbm affinity estimate (log intensity, higher = more binding, comparable within an allelic series).
For AGACACCC, the binding signal in the test with SIX6 [3] was 10.5 upbm affinity estimate (log intensity, higher = more binding, comparable within an allelic series).
As to ATTTACGC, the binding signal with HESX1 was 7.63 upbm affinity estimate (log intensity, higher = more binding, comparable within an allelic series).
As for GGTGACAC, the binding signal was 10.4 upbm affinity estimate (log intensity, higher = more binding, comparable within an allelic series) with SIX6 [3] and 10.4 upbm affinity estimate (log intensity, higher = more binding, comparable within an allelic series) with SIX6 [4].
Consider AAGTAGAG, for which the binding signal in the test with HESX1 was 7.4 upbm affinity estimate (log intensity, higher = more binding, comparable within an allelic series).
In the case of ATTACACC, the binding signal with SIX6 [3] was 10.7 upbm affinity estimate (log intensity, higher = more binding, comparable within an allelic series); with SIX6 [4], 10.7 upbm affinity estimate (log intensity, higher = more binding, comparable within an allelic series); in the test with PITX2, 9.68 upbm affinity estimate (log intensity, higher = more binding, comparable within an allelic series).
GAATTCTA: the binding signal with HESX1 was 6.97 upbm affinity estimate (log intensity, higher = more binding, comparable within an allelic series).
On to AGGTGTCG, for which the binding signal in the test with SIX6 [3] is 10.5 upbm affinity estimate (log intensity, higher = more binding, comparable within an allelic series); with SIX6 [4], 10.4 upbm affinity estimate (log intensity, higher = more binding, comparable within an allelic series).
For GGTGATTA, the binding signal with HOXA2 [7] is 12.6 upbm affinity estimate (log intensity, higher = more binding, comparable within an allelic series); with HOXA2 [12], 13.1 upbm affinity estimate (log intensity, higher = more binding, comparable within an allelic series).
GACACCTC: the binding signal with SIX6 [3] was 10.4 upbm affinity estimate (log intensity, higher = more binding, comparable within an allelic series).
As to CGTATTAC, the binding signal with HOXA2 [7] was 9.06 upbm affinity estimate (log intensity, higher = more binding, comparable within an allelic series); with ALX3 [11], 8.19 upbm affinity estimate (log intensity, higher = more binding, comparable within an allelic series); with ALX3 [13], 9.9 upbm affinity estimate (log intensity, higher = more binding, comparable within an allelic series); in the test with ALX3 [17], 8.23 upbm affinity estimate (log intensity, higher = more binding, comparable within an allelic series); with HOXA2 [10] it was 9.08 upbm affinity estimate (log intensity, higher = more binding, comparable within an allelic series).
Regarding GACACCCC, the binding signal with SIX6 [3] was 10.6 upbm affinity estimate (log intensity, higher = more binding, comparable within an allelic series).
On the same count and under the same terms, to CGACACCC belongs 10.5 upbm affinity estimate (log intensity, higher = more binding, comparable within an allelic series).
CGCCACGC: the binding signal with HOXA2 [7] is 7.14 upbm affinity estimate (log intensity, higher = more binding, comparable within an allelic series); with MSX2 [23] it was 9.28 upbm affinity estimate (log intensity, higher = more binding, comparable within an allelic series); with NKX2-6 [19], 9.43 upbm affinity estimate (log intensity, higher = more binding, comparable within an allelic series); with HOXA2 [12] it was 10.1 upbm affinity estimate (log intensity, higher = more binding, comparable within an allelic series); with MSX2 [5] it was 9.35 upbm affinity estimate (log intensity, higher = more binding, comparable within an allelic series); with NKX2-6 [21], 9.12 upbm affinity estimate (log intensity, higher = more binding, comparable within an allelic series). Moreover, the binding signal in the test with MSX2 [6] is 9.31 upbm affinity estimate (log intensity, higher = more binding, comparable within an allelic series); with HOXA2 [16], 10.3 upbm affinity estimate (log intensity, higher = more binding, comparable within an allelic series); in the test with HOXA2 [10], 7.2 upbm affinity estimate (log intensity, higher = more binding, comparable within an allelic series).
